Measured values published in PubChem BioAssay AID1159580 (chemical genetic matrix, 2015).
Out of some 5,500 compounds screened, about 2,000 (36%) were called active. Roughly 18% stayed inconclusive and do not appear here. Cut-off read from the data, not from the text of the source: active = normalized growth mostly below about 0.91 (no sharp cut-off); inconclusive = no clear call, values can overlap the other calls; inactive = mostly above about 0.92. The list shows a part of the results.

Assay: chemical genetic growth profiling, strain panel (AID 1159580);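 note: tested at 20 µM; growth read once vehicle control cultures reached saturation at 30 °C; 1 = growth at the plate median or of vehicle wells; lower values mean less growth of the strain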
Conditions: growth OD

Measured: normalized growth

CCCCCCCCCCc1ccc(-c2ccccc2)cc1
active: S. cerevisiae strains, strain wild type, active compounds read low 0.902
inactive: S. cerevisiae deletion strains, locus YAL013W, strain DEP1, active compounds read low 0.982 | S. cerevisiae deletion strains, locus YBR229C, strain ROT2, active compounds read low 1.01 | S. cerevisiae deletion strains, locus YDL101C, strain DUN1, active compounds read low 0.99 | S. cerevisiae deletion strains, locus YDR150W, strain NUM1, active compounds read low 0.976 | S. cerevisiae deletion strains, locus YEL061C, strain CIN8, active compounds read low 0.988 | S. cerevisiae deletion strains, locus YGR078C, strain PAC10, active compounds read low 0.988 | S. cerevisiae deletion strains, locus YHR030C, strain SLT2, active compounds read low 0.769 | S. cerevisiae deletion strains, locus YHR087W, strain rtc3, active compounds read low 1.09 | S. cerevisiae deletion strains, locus YJL187C, strain SWE1, active compounds read low 1.01 | S. cerevisiae deletion strains, locus YJR043C, strain POL32, active compounds read low 0.992 | S. cerevisiae deletion strains, locus YJR075W, strain HOC1, active compounds read low 0.989 | S. cerevisiae deletion strains, locus YLR039C, strain RIC1, active compounds read low 0.992 | S. cerevisiae deletion strains, locus YLR058C, strain SHM2 (second series), active compounds read low 1.01 | S. cerevisiae deletion strains, locus YLR085C, strain ARP6, active compounds read low 0.845 | S. cerevisiae deletion strains, locus YLR262C, strain YPT6, active compounds read low 0.941 | S. cerevisiae deletion strains, locus YML094W, strain GIM5, active compounds read low 0.97 | S. cerevisiae deletion strains, locus YMR219W, strain ESC1, active compounds read low 0.998 | S. cerevisiae deletion strains, locus YMR263W, strain SAP30, active compounds read low 0.999 | S. cerevisiae deletion strains, locus YMR307W, strain GAS1, active compounds read low 0.669 | S. cerevisiae deletion strains, locus YNL153C, strain GIM3, active compounds read low 1 | S. cerevisiae deletion strains, locus YNL298W, strain CLA4 (second series), active compounds read low 0.926 | S. cerevisiae deletion strains, locus YNL322C, strain KRE1, active compounds read low 0.974 | S. cerevisiae deletion strains, locus YNR030W, strain Alg12, active compounds read low 0.958 | S. cerevisiae deletion strains, locus YPL055C, strain LGE1, active compounds read low 1.06 | S. cerevisiae deletion strains, locus YPL241C, strain CIN2, active compounds read low 0.982 | S. cerevisiae deletion strains, locus YPR135W, strain CTF4, active compounds read low 0.897
